NPC1 prom act – activators of NPC1 promoter; Potency, µM (highest dose often 9.22 µM), for inactives: at the top dose activation, usual class: activators; AID 485313; actives 2.4% (n = 320,000); Huh7 NPC1 promoter luciferase reporter, 24 h; further: % of control where 0% means no effect; nearly all actives have a fitted effect of over 60% in size
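In 1536-well qHTS, Huh7 cells harboring an NPC1 promoter–luciferase construct received compound for 24 h; activation was quantified by luminescence following luciferase reagent addition.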
KinaseGlo FLuc – counter-screen: inhibitors of Kinase-Glo firefly luciferase; Q27757; AID 1379; Potency, µM (series often up to 38.3 µM), for inactives: at the top dose activity change, negative = inhibition, usual class: inhibitors; actives 0.28% (n = 200,000); Kinase-Glo luciferase, ATP luminescence, 8 min; further: on the % scale 0 is the no-effect control and ±100 the full control effect; nearly all actives have a fitted effect of over 60% in size
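Light output from Kinase-Glo luciferase with luciferin and 10 uM ATP in 50 mM imidazole pH 7.2, KCl, MgCl2, Tween 20, BSA; compound pin-delivered, 8-min ambient incubation, then luminescence read.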
Rab9 promoter act – Rab9 promoter activation. actives 2.8% (n = 320,000). AID 485297. Potency, µM (top dose mostly 9.22 µM), inactives show at the highest dose activation, negative = inhibition, most hits filed as activators. Huh7 Rab9 promoter-luciferase reporter, luminescence, 24 h; further: % of control where 0% means no effect; nearly all actives have a fitted effect of over 60% in size
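Promoter activation is measured as luciferase luminescence in Huh7 cells stably transfected with a Rab9 promoter–luciferase construct, following 24 h compound exposure at 37 °C and 10 min reagent incubation at ambient temperature.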
ELG1 genotox – genotoxicity induction in ELG1-luciferase HEK293T cells. HEK293T ELG1-luciferase reporter, luminescence, 16 h. Potency, µM (doses to about 46 µM), inactives show at the top dose activity change, positive = activation, hits mostly activators. actives 1.3% (n = 330,000). AID 504466; further: % of control where 0% means no effect; nearly all actives have a fitted effect of over 60% in size
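ELG1-luciferase HEK293T cells, 2,000/well; compound pinned in; 16 hr, 37 °C, 5% CO2; ONE-Glo, 30 min RT; luminescence on CCD imager.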
SMN2 splice enh – increases expression of the SMN2 splice variant | AID 1458 | Potency, µM (series often up to 46.1 µM), without a hit: top-dose activity change, positive = activation, usual class: activators | HEK293 SMN2-luciferase splicing reporter, luminescence, 30-36 h | actives 2.8% (n = 210,000); further: % of control where 0% means no effect; nearly all actives have a fitted effect of over 55% in size
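HEK293 cells carry an SMN2 minigene-luciferase reporter in which exon 7 inclusion puts luciferase in frame. Cells were seeded at 2000 cells/well, attached for 10-12 hours, then exposed to compounds for 30-36 hours at 37C before ONE-Glo luminescence.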
FLuc counter – counter-screen for miR-21 project: firefly luciferase inhibitors or activators; P08659; purified FLuc, Km substrates, luminescence inhibition; Potency, µM (titrated, usually from 57.5 µM), for the others: at the highest dose activity change, negative = inhibition, usual class: inhibitors; actives 6.9% (n = 360,000);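 further: plate controls were vehicle for no effect and reference inhibitor for full effect; nearly all actives have a fitted effect of over 55% in size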
Target sequence (P08659 whole entry, looked up): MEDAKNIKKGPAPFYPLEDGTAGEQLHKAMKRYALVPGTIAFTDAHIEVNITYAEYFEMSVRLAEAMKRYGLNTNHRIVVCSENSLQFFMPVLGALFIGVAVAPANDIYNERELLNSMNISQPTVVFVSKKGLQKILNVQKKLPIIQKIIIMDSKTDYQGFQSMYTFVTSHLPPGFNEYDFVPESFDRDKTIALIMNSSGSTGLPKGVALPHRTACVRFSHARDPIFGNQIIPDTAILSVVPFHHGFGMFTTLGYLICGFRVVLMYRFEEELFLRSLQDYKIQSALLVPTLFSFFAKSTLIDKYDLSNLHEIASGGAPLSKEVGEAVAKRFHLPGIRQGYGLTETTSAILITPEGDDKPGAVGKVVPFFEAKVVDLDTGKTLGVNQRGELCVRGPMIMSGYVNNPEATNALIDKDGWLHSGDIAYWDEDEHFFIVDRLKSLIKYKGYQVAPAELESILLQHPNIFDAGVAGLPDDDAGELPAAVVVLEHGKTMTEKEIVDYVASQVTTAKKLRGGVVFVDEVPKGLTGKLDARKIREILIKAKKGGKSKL
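Purified P. pyralis luciferase, 10 nM final, with Km-level 10 uM D-luciferin and 10 uM ATP in 50 mM Tris acetate pH 7.5, 10 mM Mg acetate, 0.01% Tween-20, 0.05% BSA; 6-point qHTS titration about 60 µM downward; luminescence read.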
* marks the source's active call; other numbers are inactive results; ? = inconclusive; . = not tested or not shown; [ ] = dose if it differs, or a comment. This is a sample that favours compounds with a hit; in the whole collection about 7.3% have one here. The call rests on the fitted dose curve; in most records, active means well fitted curve in the direction sought with a large enough effect; inconclusive means small, poorly fitted or top-dose-only effect, or another doubt; inactive means no such curve, though single readings can be large; an effect the other way counts as inactive or inconclusive. Potency means the concentration at half of the fitted maximal effect.

SMILES	NPC1 prom act	KinaseGlo FLuc	Rab9 promoter act	ELG1 genotox	SMN2 splice enh	FLuc counter
Cc1ccc(S(=O)(=O)Nc2ccc(NC(=O)c3cccs3)cc2)cc1	-6%	-2%	-2%	-4%	11µM*	-4%
Cc1ccn2cc(-c3cccc(NC(=O)c4cccs4)c3)nc2c1	19%	-5%	?	-1%	?	2.4µM*
O=C(CSc1nc2sc3c(c2c(=O)[nH]1)CCCC3)NCCO	2%	0%	-3%	0%	12%	?
Cc1ccc2c(Cl)c(C(=O)Nc3cccnc3)sc2c1	2.8µM*	-2%	4µM*	0%	?	1.9µM*
CCOC(=O)N1CCN(C(=O)c2cc(-c3ccncc3)nc3ccccc23)CC1	-19%	.	-14%	0%	.	2%
Cc1nn(-c2ccccn2)c2c1-c1nc(N)ncc1CC2	3.5µM*	-2%	3.2µM*	8%	?	11µM*
Cc1ccc(C)c(N2CCN(C(=O)CCS(=O)(=O)c3cc4c(cc3Cl)NC(=O)CO4)CC2)c1	.	.	.	.	.	0%
Cn1cc(Cl)c(C(=O)Nc2nc3ccc([N+](=O)[O-])cc3s2)n1	?	-3%	?	5%	.	1.2µM*
COc1ccc(Cl)cc1-c1nc(-c2ccc(NC(=O)c3cccs3)cc2)no1	14%	-5%	?	14%	3%	15µM*
COc1cc(C(c2c(C)[nH][nH]c2=O)c2c(C)[nH][nH]c2=O)ccc1OC(=O)c1cccc([N+](=O)[O-])c1	-4%	3%	-8%	0%	-8%	1%
COc1ccc(NS(=O)(=O)c2ccc(NS(=O)(=O)c3ccc4c(c3)OCCO4)cc2)cc1	.	.	.	.	-4%	?
O=C(Nc1ccc2nc(C3CC3)n(Cc3ccccc3)c(=O)c2c1)C1CC1	2.8µM*	.	2.5µM*	?	.	-9%
CC(O)CNc1nc2sc3c(c2c(=O)n1CCc1ccccc1)CCCCC3 (centres undefined)	-1%	2%	0%	3%	4%	?
C/C(=N\NC(=O)c1nn(C)cc1Br)c1ccncc1	9%	-13%	17%	-2%	7%	-23%
O=C(Oc1ccccc1O)c1cccc2ccccc12	-7%	5%	-8%	7%	14%	-17%
COc1cccc(NC(=O)c2ccc(NC(=O)C(C)(C)C)cc2)c1	?	-4%	?	14%	13µM*	9.5µM*
O=C(O)CSc1cccc[n+]1[O-]	.	1%	.	.	-13%	7%
CCC(=O)Oc1ccc(-c2cnc3ccccc3n2)cc1	?	-14%	?	?	?	0.3µM*
CC(=O)Nc1ccc(N/C=C/C(=O)c2ccc(C)cc2)cc1	?	.	20%	-2%	.	-19%
COc1cccc(CSc2nc3ccccc3[nH]2)c1	3.5µM*	-8%	1µM*	?	16µM*	4.3µM*
COCCCNC(=O)/C(C#N)=C/c1c(N2CCN(C)CC2)nc2c(C)cccn2c1=O	-1%	.	0%[1.84 µM]	0%	.	0%
O=C(Nc1ccc(N2CCCCC2)cc1)c1ccccc1	0.4µM*	?	0.28µM*	?	1.4µM*	1.9µM*
O=C(O)c1ccc2nc3c(nc2c1)-c1ccccc1C3=O	14%	?	?	3%	8%	15µM*
S=C(N/N=C/c1ccc2ncccc2c1)Nc1ccccc1	?	-4%	?	?	?	4.8µM*
Cc1ccc(CSc2nnc(C)c(=O)[nH]2)cc1	-8%	0%	-2%	11%	-6%	17µM*
SMILES	NPC1 prom act	KinaseGlo FLuc	Rab9 promoter act	ELG1 genotox	SMN2 splice enh	FLuc counter
O=C(Nc1ccc2c(c1)OCO2)c1cnc2n(c1=O)CCS2	?	-12%	3.2µM*	?	13µM*	?
NC(=O)c1ccccc1NC(=O)/C=C/c1ccc(Cl)cc1	1.8µM*	-10%	2.5µM*	3.7µM*	13µM*	1.7µM*
O=C(Nc1ccc2oc(-c3ccncc3)nc2c1)c1ccccc1F	28%	-6%	23%	3%	-38%	?
Cc1ccc(N(C(=O)C(F)(F)F)C(C(=O)NC2CCCCC2)c2cccs2)cc1 (centres undefined)	-8%	-1%	0%	7%	-2%	-1%
C/C=C\C=C/C(=O)Nc1cccc(C2=NOC3(C2)C[C@@H](C(N)=O)N(C(=O)c2ccccc2)C3)c1 (some centres undefined)	3%	.	21%	5%	.	17µM*
Cc1ccc(NC(=O)NCCCN2CCCC2=O)cc1	11%	-2%	12%	?	12%	?
Nc1c(-c2ccccc2)n[nH]c1-c1ccccc1	2.8µM*	-9%	?	?	13µM*	-4%[2.3 µM]
COc1ccc(OC)c(Cc2nnc(CCC(=O)N3CCC(N4CCCCC4)CC3)o2)c1	-1%	0%	-6%	-2%	.	3%
COc1ccc2c(C)cc(SCn3nnc4ccccc4c3=O)nc2c1	-4%	4%	3%	1%	?	5%
CC(C)CC(=O)Nc1cccc(-c2nc3ccccc3o2)c1	-2%	.	5%	-2%	.	-16%
O=C(N/N=C/c1ccc(-n2ccnc2)cc1)c1cccs1	?	.	?	?	.	12µM*
Cc1nc2ccc(NC(=O)N3CCSCC3)cc2nc1C	-2%	0%	-3%	2%	20%	2%
O=C(Nc1cccnc1)c1ccc(Br)c(S(=O)(=O)N2CCCC2)c1	-2%	.	-3%	-12%	.	-4%
COc1ccc(NS(=O)(=O)c2ccc(S(=O)(=O)N3CCOCC3)cc2)cc1	-2%	-1%	-11%	-9%	-13%	-4%
COc1cccc(/C=N/Nc2cc(N3CCOCC3)ncn2)c1O	-31%	.	-36%	?	.	8.5µM*
COC(=O)c1sccc1NC(=O)Nc1ccc(OC)c(OC)c1	-1%	.	-1%	-3%	.	?
O=C(Nc1ccccc1C(=O)O)c1cccc(S(=O)(=O)N2CCCC2)c1	.	.	.	.	6%	12µM*
COc1ccccc1N1CCN(C(=O)c2sc3nc4n(c(=O)c3c2C)CCC4)CC1	-3%	.	-4%	-1%	.	1%
COc1ccc(NC(=O)N2CCCC3(CCN(C(=O)c4cc(C(F)(F)F)cc(C(F)(F)F)c4)CC3)C2)cc1	.	-1%	.	.	-11%	.
CN(C)c1ccc(N=Nc2ccccc2C(=O)OCC(=O)N2CCCCCC2)cc1	18%	-5%	22%	1%	25µM*	?
CCN(CC)c1ccc(/C=C(/C#N)C(=O)NC(C)C)o1	8%	1%	27%	19%	25%	?
COc1ccc(OC)c(S(=O)(=O)Nc2ccc(-c3ccc4nnc(C)n4n3)cc2)c1	-5%	.	1%	?	.	3%
CNc1c([N+](=O)[O-])cnn1-c1ccccc1Cl	21%	-2%	15%	11%	6%	15µM*
C/C=C\C=C\C(=O)Nc1cccc(C2=NOC3(C2)C[C@H](C(N)=O)N(C(=O)c2ccccc2C(=O)c2ccccc2)C3)c1 (some centres undefined)	3%	.	-5%	-2%	.	21µM*
COC(=O)C(=Cc1ccc(-c2ccsc2C(=O)OC)o1)C(=O)OC	7%	.	21%	-3%	.	11µM*
CCC(C)NS(=O)(=O)c1ccc(OCC(=O)Nc2ccc3c(c2)OCCO3)cc1 (centres undefined)	-1%	-2%	0%	-1%	-10%	1%

Bioassay records deposited in PubChem by National Center for Advancing Translational Sciences (NCATS).
